What was measured:
[1] = target: T1, Inhibitor of nuclear factor kappa-B kinase subunit epsilon (Homo sapiens) (UniProt Q14164); conditions: at 1 µM;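 also: reported values are averaged percent inhibition figures against human IKKε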
T1 sequence (whole entry): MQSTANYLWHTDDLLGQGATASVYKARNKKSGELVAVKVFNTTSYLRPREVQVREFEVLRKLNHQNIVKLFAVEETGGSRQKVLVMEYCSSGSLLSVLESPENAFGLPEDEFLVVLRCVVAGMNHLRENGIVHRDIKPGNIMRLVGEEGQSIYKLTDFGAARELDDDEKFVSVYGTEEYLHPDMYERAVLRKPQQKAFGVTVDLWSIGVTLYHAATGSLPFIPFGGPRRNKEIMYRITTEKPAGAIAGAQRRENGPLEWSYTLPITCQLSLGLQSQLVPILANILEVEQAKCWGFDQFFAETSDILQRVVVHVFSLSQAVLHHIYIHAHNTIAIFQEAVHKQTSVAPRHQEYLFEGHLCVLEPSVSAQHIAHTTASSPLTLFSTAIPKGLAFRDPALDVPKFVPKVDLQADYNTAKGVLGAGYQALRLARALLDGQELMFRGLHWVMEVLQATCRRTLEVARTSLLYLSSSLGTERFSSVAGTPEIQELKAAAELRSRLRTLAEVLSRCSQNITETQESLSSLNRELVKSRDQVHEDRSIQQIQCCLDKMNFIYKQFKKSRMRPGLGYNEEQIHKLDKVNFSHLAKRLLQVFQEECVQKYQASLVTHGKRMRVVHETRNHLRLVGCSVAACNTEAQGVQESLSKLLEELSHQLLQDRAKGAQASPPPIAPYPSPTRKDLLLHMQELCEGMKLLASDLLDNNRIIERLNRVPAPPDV

[2] = target: T2, Serine/threonine-protein kinase Nek1 (Homo sapiens) (UniProt Q96PY6); conditions: at 0.1 µM
T2 sequence (whole entry): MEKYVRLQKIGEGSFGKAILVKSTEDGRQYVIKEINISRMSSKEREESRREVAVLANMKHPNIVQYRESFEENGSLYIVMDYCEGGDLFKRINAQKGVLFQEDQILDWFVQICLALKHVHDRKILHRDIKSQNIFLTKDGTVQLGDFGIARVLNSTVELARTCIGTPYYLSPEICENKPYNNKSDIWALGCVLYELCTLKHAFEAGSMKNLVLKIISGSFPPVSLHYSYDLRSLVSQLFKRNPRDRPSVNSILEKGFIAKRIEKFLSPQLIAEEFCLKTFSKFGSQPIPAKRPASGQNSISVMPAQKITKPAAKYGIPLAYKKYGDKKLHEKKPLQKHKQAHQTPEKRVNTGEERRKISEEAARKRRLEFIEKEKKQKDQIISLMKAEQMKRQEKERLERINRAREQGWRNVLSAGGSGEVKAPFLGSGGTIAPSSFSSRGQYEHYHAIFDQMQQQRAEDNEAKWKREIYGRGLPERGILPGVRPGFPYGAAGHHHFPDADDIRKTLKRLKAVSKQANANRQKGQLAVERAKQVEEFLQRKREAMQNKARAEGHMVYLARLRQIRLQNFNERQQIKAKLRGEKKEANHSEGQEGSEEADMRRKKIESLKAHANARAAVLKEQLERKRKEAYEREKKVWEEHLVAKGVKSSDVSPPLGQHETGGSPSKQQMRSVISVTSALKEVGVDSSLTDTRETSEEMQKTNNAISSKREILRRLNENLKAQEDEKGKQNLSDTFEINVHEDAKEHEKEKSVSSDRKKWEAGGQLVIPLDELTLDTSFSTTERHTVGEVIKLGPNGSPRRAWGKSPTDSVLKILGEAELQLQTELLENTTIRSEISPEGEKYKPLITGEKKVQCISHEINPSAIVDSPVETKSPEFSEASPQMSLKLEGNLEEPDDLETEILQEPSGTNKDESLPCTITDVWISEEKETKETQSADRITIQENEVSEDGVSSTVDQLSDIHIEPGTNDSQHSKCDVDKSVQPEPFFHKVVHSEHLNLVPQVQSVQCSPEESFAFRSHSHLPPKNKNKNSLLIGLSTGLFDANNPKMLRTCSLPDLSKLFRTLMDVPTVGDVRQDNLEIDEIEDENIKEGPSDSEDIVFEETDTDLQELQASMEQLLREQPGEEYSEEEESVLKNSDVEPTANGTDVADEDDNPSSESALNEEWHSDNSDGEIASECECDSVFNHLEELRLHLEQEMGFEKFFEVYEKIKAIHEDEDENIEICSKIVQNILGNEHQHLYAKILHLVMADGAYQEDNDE

[3] = target: T2, Serine/threonine-protein kinase Nek1 (Homo sapiens); conditions: at 1 µM
[4] = target: T3, Serine/threonine-protein kinase Nek2 (Homo sapiens) (UniProt P51955); conditions: at 0.1 µM
T3 sequence (whole entry): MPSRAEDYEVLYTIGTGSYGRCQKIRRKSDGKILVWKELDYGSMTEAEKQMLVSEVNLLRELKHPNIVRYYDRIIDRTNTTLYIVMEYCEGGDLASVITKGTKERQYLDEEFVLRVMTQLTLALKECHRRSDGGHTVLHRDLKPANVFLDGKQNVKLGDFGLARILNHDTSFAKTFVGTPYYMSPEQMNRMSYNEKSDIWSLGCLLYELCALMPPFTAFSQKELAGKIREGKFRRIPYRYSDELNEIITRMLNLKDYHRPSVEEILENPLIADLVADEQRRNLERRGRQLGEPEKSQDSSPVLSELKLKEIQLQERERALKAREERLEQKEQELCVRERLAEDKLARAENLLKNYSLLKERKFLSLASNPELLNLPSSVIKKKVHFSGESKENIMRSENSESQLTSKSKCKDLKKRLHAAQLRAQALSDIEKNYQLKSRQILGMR

[5] = target: T3, Serine/threonine-protein kinase Nek2 (Homo sapiens); conditions: at 1 µM
[6] = target: Serine/threonine-protein kinase Nek6 (Homo sapiens) (UniProt Q9HC98); conditions: at 0.1 µM
[7] = target: Serine/threonine-protein kinase Nek6 (Homo sapiens) (UniProt Q9HC98); conditions: at 1 µM
[8] = target: Serine/threonine-protein kinase Nek7 (Homo sapiens) (UniProt Q8TDX7); conditions: at 0.1 µM
[9] = target: Serine/threonine-protein kinase Nek7 (Homo sapiens) (UniProt Q8TDX7); conditions: at 1 µM
[10] = target: T4, Serine/threonine-protein kinase Nek9 (Homo sapiens) (UniProt Q8TD19); conditions: at 0.1 µM
T4 sequence (whole entry): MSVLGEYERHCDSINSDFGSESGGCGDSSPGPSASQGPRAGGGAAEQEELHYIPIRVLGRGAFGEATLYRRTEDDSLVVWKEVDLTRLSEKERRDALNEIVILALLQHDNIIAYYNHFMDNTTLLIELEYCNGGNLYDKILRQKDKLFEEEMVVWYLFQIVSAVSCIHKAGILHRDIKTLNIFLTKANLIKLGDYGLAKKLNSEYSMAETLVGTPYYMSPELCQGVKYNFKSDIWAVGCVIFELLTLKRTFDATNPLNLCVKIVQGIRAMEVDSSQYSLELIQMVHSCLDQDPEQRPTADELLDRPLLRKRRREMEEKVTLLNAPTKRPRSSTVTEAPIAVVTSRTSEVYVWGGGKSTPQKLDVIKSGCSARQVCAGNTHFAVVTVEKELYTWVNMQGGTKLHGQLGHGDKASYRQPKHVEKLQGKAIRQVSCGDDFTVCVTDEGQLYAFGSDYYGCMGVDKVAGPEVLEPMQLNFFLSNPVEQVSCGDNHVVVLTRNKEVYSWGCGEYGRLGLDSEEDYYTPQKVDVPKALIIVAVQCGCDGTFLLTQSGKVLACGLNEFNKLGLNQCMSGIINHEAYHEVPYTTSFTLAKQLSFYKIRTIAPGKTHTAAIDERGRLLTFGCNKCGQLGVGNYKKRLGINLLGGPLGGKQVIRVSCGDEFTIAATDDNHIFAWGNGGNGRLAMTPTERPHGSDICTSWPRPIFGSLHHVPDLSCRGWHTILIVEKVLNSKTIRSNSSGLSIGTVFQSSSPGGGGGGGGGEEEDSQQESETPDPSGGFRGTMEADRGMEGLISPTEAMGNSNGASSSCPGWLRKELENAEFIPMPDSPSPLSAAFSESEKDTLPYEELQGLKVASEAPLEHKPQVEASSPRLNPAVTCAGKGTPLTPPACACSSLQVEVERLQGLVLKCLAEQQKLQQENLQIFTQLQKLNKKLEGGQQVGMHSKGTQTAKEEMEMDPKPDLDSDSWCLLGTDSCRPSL

[11] = target: T4, Serine/threonine-protein kinase Nek9 (Homo sapiens); conditions: at 1 µM
[12] = target: Serine/threonine-protein kinase PLK1 (Homo sapiens) (UniProt P53350); conditions: at 0.1 µM
[13] = target: Serine/threonine-protein kinase PLK1 (Homo sapiens) (UniProt P53350); conditions: at 1 µM
[14] = target: T5, Dual specificity protein kinase TTK (Homo sapiens) (UniProt P33981); conditions: at 0.1 µM
T5 sequence (whole entry): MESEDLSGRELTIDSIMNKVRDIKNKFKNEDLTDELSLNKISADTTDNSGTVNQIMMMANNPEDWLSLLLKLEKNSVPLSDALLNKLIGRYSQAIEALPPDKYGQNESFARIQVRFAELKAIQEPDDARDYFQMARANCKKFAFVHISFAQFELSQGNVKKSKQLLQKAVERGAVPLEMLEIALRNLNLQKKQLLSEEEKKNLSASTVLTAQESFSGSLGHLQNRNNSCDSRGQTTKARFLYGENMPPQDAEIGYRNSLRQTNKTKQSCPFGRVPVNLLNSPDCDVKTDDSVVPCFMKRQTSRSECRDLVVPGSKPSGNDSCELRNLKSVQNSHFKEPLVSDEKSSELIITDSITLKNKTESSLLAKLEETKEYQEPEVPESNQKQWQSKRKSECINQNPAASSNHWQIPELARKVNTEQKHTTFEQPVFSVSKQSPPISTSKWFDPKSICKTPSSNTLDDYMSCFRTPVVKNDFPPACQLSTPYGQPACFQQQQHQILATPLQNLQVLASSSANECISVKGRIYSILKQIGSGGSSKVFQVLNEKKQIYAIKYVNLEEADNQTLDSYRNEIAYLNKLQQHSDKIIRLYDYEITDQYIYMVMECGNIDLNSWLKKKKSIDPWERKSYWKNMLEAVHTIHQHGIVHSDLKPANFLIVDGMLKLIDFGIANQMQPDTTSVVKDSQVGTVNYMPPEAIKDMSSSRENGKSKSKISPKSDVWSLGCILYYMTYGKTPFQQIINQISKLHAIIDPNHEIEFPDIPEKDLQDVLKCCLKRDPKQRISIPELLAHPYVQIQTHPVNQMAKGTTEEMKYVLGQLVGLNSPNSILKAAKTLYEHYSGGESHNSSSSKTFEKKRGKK

[15] = tested on: T6, Receptor-type tyrosine-protein kinase FLT3 (Homo sapiens), P36888 [D835Y]; conditions: at 1 µM
T6 sequence (whole entry): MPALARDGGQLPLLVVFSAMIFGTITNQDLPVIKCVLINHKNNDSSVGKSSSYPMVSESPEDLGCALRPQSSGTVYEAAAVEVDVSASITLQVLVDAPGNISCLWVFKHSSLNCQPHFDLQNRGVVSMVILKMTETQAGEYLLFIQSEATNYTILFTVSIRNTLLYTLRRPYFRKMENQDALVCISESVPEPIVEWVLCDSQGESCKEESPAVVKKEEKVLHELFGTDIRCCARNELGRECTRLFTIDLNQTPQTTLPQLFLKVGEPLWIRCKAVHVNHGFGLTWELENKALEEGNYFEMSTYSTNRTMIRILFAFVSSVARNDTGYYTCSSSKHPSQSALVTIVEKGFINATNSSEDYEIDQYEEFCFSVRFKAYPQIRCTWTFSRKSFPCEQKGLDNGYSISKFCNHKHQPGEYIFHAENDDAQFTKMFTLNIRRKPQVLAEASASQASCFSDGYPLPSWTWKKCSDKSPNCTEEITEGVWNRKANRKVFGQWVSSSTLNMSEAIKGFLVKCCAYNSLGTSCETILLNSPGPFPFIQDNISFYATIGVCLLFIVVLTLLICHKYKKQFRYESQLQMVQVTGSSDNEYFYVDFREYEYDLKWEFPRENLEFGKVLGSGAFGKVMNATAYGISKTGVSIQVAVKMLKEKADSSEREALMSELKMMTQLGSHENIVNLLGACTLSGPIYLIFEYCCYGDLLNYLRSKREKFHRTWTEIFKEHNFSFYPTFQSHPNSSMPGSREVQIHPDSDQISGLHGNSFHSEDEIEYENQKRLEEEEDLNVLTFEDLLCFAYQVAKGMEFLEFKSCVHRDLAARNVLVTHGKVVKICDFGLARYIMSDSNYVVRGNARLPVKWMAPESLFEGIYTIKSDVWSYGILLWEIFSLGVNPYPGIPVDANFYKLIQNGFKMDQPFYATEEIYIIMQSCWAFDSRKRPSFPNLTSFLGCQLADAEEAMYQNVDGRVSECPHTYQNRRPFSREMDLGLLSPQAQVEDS

[16] = target: Vascular endothelial growth factor receptor 3 (Homo sapiens) (UniProt P35916); conditions: at 0.1 µM
[17] = target: Vascular endothelial growth factor receptor 3 (Homo sapiens) (UniProt P35916); conditions: at 1 µM
[18] = target: Macrophage colony-stimulating factor 1 receptor (Homo sapiens) (UniProt P07333); conditions: at 0.1 µM
[19] = target: Macrophage colony-stimulating factor 1 receptor (Homo sapiens) (UniProt P07333); conditions: at 1 µM
[20] = target: Tyrosine-protein kinase Fyn (Homo sapiens) (UniProt P06241); conditions: at 0.1 µM
Chain of Tyrosine-protein kinase Fyn (Homo sapiens) (P06241 2-537 limits assumed): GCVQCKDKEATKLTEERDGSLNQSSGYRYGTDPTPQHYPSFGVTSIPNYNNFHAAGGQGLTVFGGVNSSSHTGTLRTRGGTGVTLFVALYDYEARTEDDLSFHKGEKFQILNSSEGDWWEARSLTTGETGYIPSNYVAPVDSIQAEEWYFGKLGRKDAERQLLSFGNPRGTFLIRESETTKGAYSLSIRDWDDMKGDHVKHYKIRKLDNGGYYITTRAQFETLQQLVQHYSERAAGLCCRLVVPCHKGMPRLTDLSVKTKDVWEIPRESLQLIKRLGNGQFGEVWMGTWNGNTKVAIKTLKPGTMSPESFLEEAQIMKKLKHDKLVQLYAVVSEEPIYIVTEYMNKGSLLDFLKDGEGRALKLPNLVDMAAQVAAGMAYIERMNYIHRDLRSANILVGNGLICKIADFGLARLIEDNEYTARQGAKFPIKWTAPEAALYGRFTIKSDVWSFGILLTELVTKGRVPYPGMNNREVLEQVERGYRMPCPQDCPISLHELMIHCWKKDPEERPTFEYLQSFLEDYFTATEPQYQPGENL

Chain of Macrophage colony-stimulating factor 1 receptor (Homo sapiens) (P07333 whole entry): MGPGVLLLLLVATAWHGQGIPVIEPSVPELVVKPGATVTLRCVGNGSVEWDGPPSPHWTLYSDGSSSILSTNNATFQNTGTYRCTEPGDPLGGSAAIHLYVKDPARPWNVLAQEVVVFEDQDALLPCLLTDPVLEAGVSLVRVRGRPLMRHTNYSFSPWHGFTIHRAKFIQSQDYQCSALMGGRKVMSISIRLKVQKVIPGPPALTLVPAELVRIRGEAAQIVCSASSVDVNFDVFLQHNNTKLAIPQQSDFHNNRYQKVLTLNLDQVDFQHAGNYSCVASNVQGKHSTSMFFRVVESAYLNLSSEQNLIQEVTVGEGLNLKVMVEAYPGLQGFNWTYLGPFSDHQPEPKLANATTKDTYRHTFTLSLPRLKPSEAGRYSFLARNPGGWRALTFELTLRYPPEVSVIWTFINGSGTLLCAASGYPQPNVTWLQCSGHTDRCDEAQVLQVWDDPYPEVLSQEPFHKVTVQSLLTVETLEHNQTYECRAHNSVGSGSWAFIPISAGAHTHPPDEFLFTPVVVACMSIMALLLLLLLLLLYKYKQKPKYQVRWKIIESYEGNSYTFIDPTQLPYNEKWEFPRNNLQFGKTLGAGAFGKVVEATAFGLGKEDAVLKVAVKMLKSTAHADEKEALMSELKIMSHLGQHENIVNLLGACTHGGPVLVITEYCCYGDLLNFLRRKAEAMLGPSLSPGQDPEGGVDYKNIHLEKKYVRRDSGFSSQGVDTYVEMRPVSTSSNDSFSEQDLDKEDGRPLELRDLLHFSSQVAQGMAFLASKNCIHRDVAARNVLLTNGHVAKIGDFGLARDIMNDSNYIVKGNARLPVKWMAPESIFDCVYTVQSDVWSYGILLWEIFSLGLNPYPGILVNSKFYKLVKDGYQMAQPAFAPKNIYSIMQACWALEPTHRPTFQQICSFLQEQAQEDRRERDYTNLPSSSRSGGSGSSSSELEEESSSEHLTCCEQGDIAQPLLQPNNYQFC
Chain of Serine/threonine-protein kinase PLK1 (Homo sapiens) (P53350 whole entry): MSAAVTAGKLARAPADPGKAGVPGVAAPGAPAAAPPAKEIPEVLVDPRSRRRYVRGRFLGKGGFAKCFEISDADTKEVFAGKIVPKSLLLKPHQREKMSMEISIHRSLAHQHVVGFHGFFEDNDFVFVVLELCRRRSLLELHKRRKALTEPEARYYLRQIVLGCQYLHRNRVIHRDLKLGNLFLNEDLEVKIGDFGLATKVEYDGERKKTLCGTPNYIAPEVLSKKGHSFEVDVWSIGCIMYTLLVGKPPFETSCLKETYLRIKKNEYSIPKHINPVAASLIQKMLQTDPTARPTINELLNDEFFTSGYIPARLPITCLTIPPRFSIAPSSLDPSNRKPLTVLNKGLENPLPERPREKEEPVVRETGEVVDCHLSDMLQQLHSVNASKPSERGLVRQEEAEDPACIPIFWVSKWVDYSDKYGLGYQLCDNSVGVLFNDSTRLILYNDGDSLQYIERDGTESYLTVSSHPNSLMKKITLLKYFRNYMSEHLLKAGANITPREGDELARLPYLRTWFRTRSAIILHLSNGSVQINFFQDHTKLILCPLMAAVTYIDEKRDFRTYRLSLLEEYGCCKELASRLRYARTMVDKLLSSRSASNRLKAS
Chain of Vascular endothelial growth factor receptor 3 (Homo sapiens) (P35916 whole entry): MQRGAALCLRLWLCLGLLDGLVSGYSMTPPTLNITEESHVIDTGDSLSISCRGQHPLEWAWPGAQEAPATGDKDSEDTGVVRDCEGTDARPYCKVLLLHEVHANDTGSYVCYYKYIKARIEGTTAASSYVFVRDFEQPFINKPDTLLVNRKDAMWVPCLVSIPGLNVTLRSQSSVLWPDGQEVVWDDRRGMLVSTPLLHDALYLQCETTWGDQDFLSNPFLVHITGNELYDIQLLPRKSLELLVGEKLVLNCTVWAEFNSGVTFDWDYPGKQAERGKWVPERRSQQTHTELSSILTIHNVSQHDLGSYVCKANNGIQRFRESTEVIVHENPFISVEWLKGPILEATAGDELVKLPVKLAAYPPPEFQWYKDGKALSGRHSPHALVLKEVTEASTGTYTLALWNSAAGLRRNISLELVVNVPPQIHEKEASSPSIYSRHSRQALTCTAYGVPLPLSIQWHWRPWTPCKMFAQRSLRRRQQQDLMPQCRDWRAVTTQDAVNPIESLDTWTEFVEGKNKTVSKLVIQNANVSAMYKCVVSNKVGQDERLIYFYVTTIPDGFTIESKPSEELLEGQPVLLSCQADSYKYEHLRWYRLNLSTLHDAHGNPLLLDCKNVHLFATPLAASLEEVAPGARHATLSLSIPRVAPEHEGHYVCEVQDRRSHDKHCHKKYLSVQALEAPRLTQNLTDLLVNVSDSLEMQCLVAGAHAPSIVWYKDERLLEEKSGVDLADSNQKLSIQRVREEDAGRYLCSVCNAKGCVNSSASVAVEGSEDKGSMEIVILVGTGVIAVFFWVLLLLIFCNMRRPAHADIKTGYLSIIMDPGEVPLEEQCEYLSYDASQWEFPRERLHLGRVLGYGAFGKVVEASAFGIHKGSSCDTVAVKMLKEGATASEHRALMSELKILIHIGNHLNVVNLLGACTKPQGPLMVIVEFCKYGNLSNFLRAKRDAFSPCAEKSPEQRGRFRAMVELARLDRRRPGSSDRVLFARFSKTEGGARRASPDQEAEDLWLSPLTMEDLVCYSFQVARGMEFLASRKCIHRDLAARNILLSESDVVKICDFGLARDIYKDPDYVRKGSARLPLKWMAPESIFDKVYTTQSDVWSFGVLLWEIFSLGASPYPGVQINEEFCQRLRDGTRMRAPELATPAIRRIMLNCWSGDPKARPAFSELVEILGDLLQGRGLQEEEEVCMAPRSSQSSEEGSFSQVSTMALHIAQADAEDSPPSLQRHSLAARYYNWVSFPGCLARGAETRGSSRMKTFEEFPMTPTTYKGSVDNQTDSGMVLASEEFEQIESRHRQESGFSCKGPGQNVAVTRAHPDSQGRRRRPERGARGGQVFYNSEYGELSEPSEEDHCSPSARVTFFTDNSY
Chain of Serine/threonine-protein kinase Nek6 (Homo sapiens) (Q9HC98 whole entry): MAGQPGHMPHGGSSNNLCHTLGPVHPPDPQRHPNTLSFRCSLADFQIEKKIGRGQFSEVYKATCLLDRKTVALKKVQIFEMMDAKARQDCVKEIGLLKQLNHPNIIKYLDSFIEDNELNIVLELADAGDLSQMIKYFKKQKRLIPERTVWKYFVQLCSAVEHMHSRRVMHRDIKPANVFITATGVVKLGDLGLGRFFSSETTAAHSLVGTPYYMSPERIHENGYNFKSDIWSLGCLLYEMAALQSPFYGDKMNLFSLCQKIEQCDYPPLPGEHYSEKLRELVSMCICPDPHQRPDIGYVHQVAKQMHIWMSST
Chain of Serine/threonine-protein kinase Nek7 (Homo sapiens) (Q8TDX7 whole entry, looked up): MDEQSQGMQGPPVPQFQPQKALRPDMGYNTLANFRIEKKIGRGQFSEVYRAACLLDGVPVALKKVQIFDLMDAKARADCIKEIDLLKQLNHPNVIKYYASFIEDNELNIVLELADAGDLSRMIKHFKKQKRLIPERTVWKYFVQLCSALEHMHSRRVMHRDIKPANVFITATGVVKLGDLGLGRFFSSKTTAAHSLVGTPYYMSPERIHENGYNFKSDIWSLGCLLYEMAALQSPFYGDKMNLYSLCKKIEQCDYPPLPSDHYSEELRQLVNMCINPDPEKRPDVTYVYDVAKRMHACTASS

SMILES | inhibition [1] [%] | inhibition [2] [%] | inhibition [3] [%] | inhibition [4] [%] | inhibition [5] [%] | inhibition [6] [%] | inhibition [7] [%] | inhibition [8] [%] | inhibition [9] [%] | inhibition [10] [%] | inhibition [11] [%] | inhibition [12] [%] | inhibition [13] [%] | inhibition [14] [%] | inhibition [15] [%] | inhibition [16] [%] | inhibition [17] [%] | inhibition [18] [%] | inhibition [19] [%] | inhibition [20] [%]
COc1cccc(-n2ncc3c(N/N=C/c4ccncc4)ncnc32)c1 | 9.13 | 3.6 | 12.5 | 5.11 | 5.47 | 4.03 | 3.93 | 2.45 | 3.46 | 7.16 | 6.71 | 2.19 | 3.32 | 8.59 | 52.1 | 9.86 | 38.4 | 6.17 | 30.2 | 26.5
COc1cc(C=NNc2ncnc3c2cnn3Cc2ccccc2)ccc1O | -4.1 | -1.23 | -0.61 | -5.42 | -5.26 | -0.58 | -3.89 | -6.27 | -2.54 | 3.47 | -0.84 | -3.5 | -2.85 | -6.4 | 2.91 | 0.12 | 0.41 | 14.5 | 58.7 | 6.12
Nc1nonc1-c1nc2cnccc2n1C1CCCCC1 | 16.2 | -1.33 | 0.56 | -2.06 | -7.26 | 0.47 | -0.88 | 0.07 | -0.97 | -5.44 | -2.86 | -2.48 | -0.5 | -1.57 | 19.7 | 4.11 | 16.7 | 27.4 | 76.3 | 2.06
